{"source": "PubChem BioAssay (NCATS)", "note": "Results filed as inconclusive are left out. Values without a mark were called inactive. The source made the active and inactive calls. Calls come from the whole dose curve; as a rule, active = well fitted inhibition curve with a large enough effect; inconclusive = small, poorly fitted or top-dose-only effect; inactive = no such curve, though single readings can be large or run the other way. Potency is the fitted concentration of half-maximal effect."}
{"target": "RecQ-like DNA helicase BLM (Homo sapiens) (UniProt P54132)", "sequence (P54132 whole entry, looked up)": "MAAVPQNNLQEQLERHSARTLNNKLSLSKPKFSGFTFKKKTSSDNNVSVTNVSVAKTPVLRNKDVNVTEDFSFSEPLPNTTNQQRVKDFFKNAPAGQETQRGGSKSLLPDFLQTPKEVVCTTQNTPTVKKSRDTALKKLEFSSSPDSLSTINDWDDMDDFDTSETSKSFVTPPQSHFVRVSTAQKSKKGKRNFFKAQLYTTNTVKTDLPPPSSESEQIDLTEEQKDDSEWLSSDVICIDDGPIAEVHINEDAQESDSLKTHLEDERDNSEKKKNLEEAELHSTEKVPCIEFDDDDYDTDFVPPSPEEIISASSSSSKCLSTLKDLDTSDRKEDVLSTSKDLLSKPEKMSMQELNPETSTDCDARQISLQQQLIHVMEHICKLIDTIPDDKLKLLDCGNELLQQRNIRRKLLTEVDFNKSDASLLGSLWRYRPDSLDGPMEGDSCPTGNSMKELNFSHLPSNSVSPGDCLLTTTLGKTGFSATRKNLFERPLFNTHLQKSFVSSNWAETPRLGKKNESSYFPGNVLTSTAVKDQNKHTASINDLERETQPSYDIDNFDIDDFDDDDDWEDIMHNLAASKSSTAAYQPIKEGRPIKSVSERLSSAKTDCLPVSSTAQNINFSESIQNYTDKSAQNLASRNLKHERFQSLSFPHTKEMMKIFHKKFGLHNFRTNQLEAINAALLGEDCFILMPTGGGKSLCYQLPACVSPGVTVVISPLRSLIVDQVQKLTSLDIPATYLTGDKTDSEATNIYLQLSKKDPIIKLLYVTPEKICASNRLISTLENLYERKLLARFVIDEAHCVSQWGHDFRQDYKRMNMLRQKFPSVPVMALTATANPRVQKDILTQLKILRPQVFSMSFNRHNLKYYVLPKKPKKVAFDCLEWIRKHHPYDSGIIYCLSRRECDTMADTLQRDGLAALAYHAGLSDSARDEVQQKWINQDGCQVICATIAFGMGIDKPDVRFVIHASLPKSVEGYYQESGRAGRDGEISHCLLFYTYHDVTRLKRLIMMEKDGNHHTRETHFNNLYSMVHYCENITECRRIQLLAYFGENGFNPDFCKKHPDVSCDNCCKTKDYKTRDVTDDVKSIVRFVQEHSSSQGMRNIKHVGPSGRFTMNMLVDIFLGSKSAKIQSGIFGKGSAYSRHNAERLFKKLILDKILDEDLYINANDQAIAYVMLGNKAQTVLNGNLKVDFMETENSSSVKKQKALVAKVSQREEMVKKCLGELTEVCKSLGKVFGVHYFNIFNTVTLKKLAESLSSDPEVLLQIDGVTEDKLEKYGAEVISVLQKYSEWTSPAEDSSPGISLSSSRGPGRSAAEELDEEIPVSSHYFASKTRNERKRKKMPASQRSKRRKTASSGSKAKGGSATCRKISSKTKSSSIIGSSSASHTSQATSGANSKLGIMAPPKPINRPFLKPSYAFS", "test": "qHTS Validation Assay for Inhibitors of Bloom's syndrome helicase (BLM) (AID 2364);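 for activity change, negative = inhibition: plate controls were DMSO vehicle for no effect and enzyme-free control for full effect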", "conditions": "BLM helicase DNA unwinding, fluorescence, in vitro; series mostly up to 57.1 µM; activity change, negative = inhibition: at the top concentration", "how_it_was_run": "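50 nM BLM preincubated 15 min at room temperature with compound in pH 8.0 Tris buffer containing 2.5 ug/ml poly(dI-dC); started with 200 nM TAMRA/BHQ-2 forked duplex and 2 mM ATP (final). Unwinding read as TAMRA fluorescence increase, two reads 2 h apart.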", "units": {"activity change, negative = inhibition": "%"}}
{"smiles": "CCOC(=O)Nc1ccc(NCc2ccc(F)cc2)nc1N", "Potency": "28.2 µM (active)"}
{"smiles": "COc1cc2nc(N3CCN(C(=O)c4ccco4)CC3)nc(N)c2cc1OC", "activity change, negative = inhibition": 51.5}
{"smiles": "CN1CCC(=C2c3ccccc3C=Cc3ccccc32)CC1", "activity change, negative = inhibition": -4.3}
{"smiles": "Nc1c2c(nc3ccccc13)CCCC2", "activity change, negative = inhibition": 41.2}
{"smiles": "Fc1ccc([C@@H]2CCNC[C@H]2COc2ccc3c(c2)OCO3)cc1", "activity change, negative = inhibition": -3.56}
{"smiles": "O=C1c2c(O)ccc(O)c2C(=O)c2c(NCCNCCO)ccc(NCCNCCO)c21", "Potency": "20 µM (active)"}
{"smiles": "CCC1(C)CC(=O)NC1=O", "note": "(stereo not drawn)", "activity change, negative = inhibition": -11.9}
{"smiles": "CN(C)CCC=C1c2ccccc2C=Cc2ccccc21", "activity change, negative = inhibition": -0.711}
{"smiles": "Cn1c(=O)c2c(ncn2C)n(C)c1=O", "activity change, negative = inhibition": -9.95}
{"smiles": "CCC1(c2ccccc2)C(=O)NCNC1=O", "activity change, negative = inhibition": -10.2}
{"smiles": "CCCNCC(O)COc1ccccc1C(=O)CCc1ccccc1", "note": "(stereo not drawn)", "activity change, negative = inhibition": -4.04}
{"smiles": "CN1CCC(=C2c3ccccc3CC(=O)c3sccc32)CC1", "activity change, negative = inhibition": -5.89}
{"smiles": "O=C(c1ccc(F)cc1)C1CCN(CCn2c(=O)[nH]c3ccccc3c2=O)CC1", "activity change, negative = inhibition": 2.63}
{"smiles": "CN1CCN(CCCN2c3ccccc3Sc3ccc(Cl)cc32)CC1", "activity change, negative = inhibition": -1.46}
{"smiles": "CC[N+](CC)(CC)CCOc1cccc(OCC[N+](CC)(CC)CC)c1OCC[N+](CC)(CC)CC", "activity change, negative = inhibition": 29.6}
{"smiles": "O=C1N(c2ccccc2)c2ccccc2C1(Cc1ccncc1)Cc1ccncc1", "activity change, negative = inhibition": -8.96}
{"smiles": "NC(=O)OCC(COC(N)=O)c1ccccc1", "activity change, negative = inhibition": -3.94}
{"smiles": "CC(CCc1ccc(O)cc1)NCCc1ccc(O)c(O)c1", "note": "(stereo not drawn)", "activity change, negative = inhibition": -5.39}
{"smiles": "COc1ccccc1N1CCN(CC(O)COc2cccc3ccccc23)CC1", "note": "(stereo not drawn)", "activity change, negative = inhibition": -7.28}
{"smiles": "Cn1c(=O)c2[nH]cnc2n(C)c1=O", "activity change, negative = inhibition": -11.2}
{"smiles": "COc1cc2nc(N3CCN(C(=O)C4COc5ccccc5O4)CC3)nc(N)c2cc1OC", "note": "(stereo not drawn)", "activity change, negative = inhibition": 32.4}
{"smiles": "CN(C)CCOC(c1ccccc1)c1ccccc1", "activity change, negative = inhibition": -7.46}
{"smiles": "Cn1cnc2c1c(=O)[nH]c(=O)n2C", "activity change, negative = inhibition": -14.6}
